PubChem BioAssay (Tox21)
Inconclusive results are not listed. Entries that show only a call come without a potency. Activity calls are given as the source filed them. Calls come from the whole dose curve.

Experiment: qHTS assay to identify small molecule agonists of the endoplasmic reticulum stress response signaling pathway - cell viability counter screen (AID 1159517); note: nearly all actives have a fitted effect of over 50% in size
Details: ESRE-bla HeLa viability, CellTiter-Glo luminescence, 5 h; series mostly up to 61 µM
Excerpt: U.S. Tox21 Program National Center for Advancing Translational Sciences [NCATS] NIH Chemical Genomics Center [NCGC] U.S. Environmental Protection Agency [EPA] National Institutes of Environmental Health Sciences [NIEHS] National Toxicology Program [NTP] U.S. Food and Drug Administration [FDA] Tox21 Assay Overview: Endoplasmic Reticulum (ER) plays an important role in cellular signaling, protein folding/maturation, stress response, lipid biosynthesis, calcium storage and release etc. Under stress conditions, proteins in ER misfold or unfold, and leading to the expression of ER stress responsive genes. ER stress has been associated with a variety of pathophysiological conditions such as cancer, inflammation, neurodegenerative diseases, diabetes, ischemic heart disease etc. To identify the compounds that induce ER stress response, an ER stress reporter cell line, CellSensor ESRE-bla HeLa (Life Technologies, Carlsbad, CA) containing a beta-lactamase reporter gene under control of the Endoplasmic reticulum Stress Response Element (ESRE) was used to screen Tox21 10K compound library. The cytotoxicity of the Tox21 compound library against the ESRE-bla HeLa cell line was tested in parallel by measuring cell viability using the CellTiter-Glo assay in the same wells.
Tox21 Assay Protocol Summary: ESRE-bla HeLa cells were dispensed at 1,500 cells/6 uL of assay medium per well into black wall/clear-bottom 1536-well plates using a Multidrop Combi (ThermoFisher Scientific, Waltham, MA) dispenser. After the assay plates were incubated at 37 C and 5% CO2 for an overnight, 23 nL of compounds dissolved in DMSO, positive controls or DMSO only was transferred to the assay plate by a Pintool station (Kalypsys, San Diego, CA). The assay plates were incubated at 37 C and 5% CO2 for 5 hr. One uL of LiveBLAzer B/G FRET substrate (Life Technologies) was added using a FRD (Flying Reagent Dispenser, Aurora Discovery, San Diego, CA) and the plates were incubated at room temperature for 2 hr. Fluorescence intensity (405 nm excitation, 460 nm and 530 nm emissions) was measured using an Envision plate reader (PerkinElmer, Shelton, CT). For cytotoxicity, 4 ul/well of CellTiter-Glo reagent was added into the assay plates using an FRD. After 30 min incubation at room temperature, the luminescence intensity was measured using a ViewLux plate reader (PerkinElmer).

Structure (SMILES)	Potency
CCCCCCCCO	inactive
C=CC(=O)NCOCCCC	inactive
CCCCCCC(=O)O	inactive
Cc1ccccc1C=O	inactive
NC(=O)NC(N)=O	inactive
CS(=O)(=O)c1ccc(Cl)cc1	inactive
CC(=O)OC/C=C(\C)CCC=C(C)C	inactive
CC1(C)C(=O)N(Cl)C(=O)N1Cl	inactive
O=C(Cl)c1ccc(C(=O)Cl)cc1	inactive
Cc1ncc(CO)c(CO)c1O	inactive
CCn1cc(C(=O)O)c(=O)c2cc3c(cc21)OCO3	inactive
CCOC(=O)c1ccc(O)cc1	inactive
CCCOCC(C)O (stereo not given)	inactive
COc1ccc2cc3[n+](cc2c1OC)CCc1cc2c(cc1-3)OCO2	inactive
CCCCCCCCCCCC(=O)N(C)CC(=O)O	inactive
OCc1ccc(Cl)cc1Cl	inactive
NC(=O)c1ncn([C@@H]2O[C@H](CO)[C@@H](O)[C@H]2O)n1	inactive
CCCCCCCCCCCCCC(=O)O	inactive
COC(=O)OC	inactive
CCCOC(=O)NCCCN(C)C	inactive

Structure (SMILES)	Potency
Oc1ccc(Cc2ccccc2O)cc1	inactive
CCCN(CCC)C(=O)SCC	inactive
CN=C(NC#N)NCCSCc1nc[nH]c1C	inactive
CC(=O)OCc1ccc2c(c1)OCO2	inactive
O=C(O)Cc1c[nH]c2ccccc12	inactive
NCCNCCNCCN	inactive
CCCCCCCCC(=O)O	inactive
Cc1cc(CC(=O)O)n(C)c1C(=O)c1ccc(Cl)cc1	inactive
C=C1C[C@]23C[C@@]1(O)CC[C@H]2[C@@]12C=C[C@H](O)[C@@](C)(C(=O)O1)[C@H]2[C@@H]3C(=O)O	inactive
Nc1cccc(C(F)(F)F)c1	inactive
CCCCCNCCCCC	inactive
Cc1ccc(Cl)cc1	inactive
CC(C)=CCC/C(C)=C/C=O	inactive
Clc1cccc(Cl)c1NC1=NCCN1	inactive
CC1=CC(=O)CC(C)(C)C1	inactive
CCCCC(=O)O	inactive
N#CCC(=O)O	inactive
c1cnc2c(c1)ccc1cccnc12	inactive
CC(=O)C(C)C	inactive
COc1c2ccoc2cc2oc(=O)ccc12	inactive
